Measured values taken from the supplement of paper PMC13380429.

Tested on: Vero E6 infected with SARS-CoV-2
Test: inhibition of SARS-CoV-2 cytopathic effect; higher = more antiviral protection, active = above 15
Settings: 48 h

Measured: inhibition of SARS-CoV-2 cytopathic effect

N[C@@H]1CCCCN(c2c(F)cc3c(=O)c(C(=O)O)cn(C4CC4)c3c2Cl)C1 [besifloxacin]
inactive: 1 nM -2.51% | 8.33 nM 1.39% | 100 nM 2.41% | 833.33 nM 2.48% | 10000 nM 2.15%

CC1(C)CCC(C)(C)c2cc(C3(c4ccc5cc(C(=O)O)ccc5c4)SCCS3)ccc21
inactive: 1 nM -0.61% | 8.33 nM 2.69% | 100 nM 1.81% | 833.33 nM 1.35% | 10000 nM 2.66%

CN(C)CCCNC(=O)c1ccc(-c2cc(O)c3ncccc3c2)cc1
inactive: 1 nM -1.74% | 8.33 nM -0.41% | 100 nM 1.01% | 833.33 nM -0.72% | 10000 nM 6.05%

COC(=O)C1=C(C)NC(C)=C(C(=O)OCCCN2CCC(c3ccccc3)(c3ccccc3)CC2)[C@@H]1c1cccc([N+](=O)[O-])c1 [dexniguldipine]
inactive: 1 nM 1.4% | 8.33 nM 0.16% | 100 nM 2.09% | 833.33 nM -3.36% | 10000 nM -4.64%

CC[C@H](C)[C@H](N)C1=N[C@H](C(=O)N[C@@H](CC(C)C)C(=O)N[C@H](CCC(=O)O)C(=O)N[C@H](C(=O)N[C@H]2CCCCNC(=O)[C@H](CC(N)=O)NC(=O)[C@@H](CC(=O)O)NC(=O)[C@H](Cc3cnc[nH]3)NC(=O)[C@@H](Cc3ccccc3)NC(=O)[C@H]([C@@H](C)CC)NC(=O)[C@@H](CCCN)NC2=O)[C@@H](C)CC)CS1 [bacitracin]
inactive: 1 nM -0.71% | 8.33 nM 2.89% | 100 nM -2.3% | 833.33 nM -1.54% | 10000 nM -0.85%

CNCCCN1c2ccccc2CCc2ccccc21 [desipramine]
inactive: 1 nM -0.7% | 8.33 nM -0.11% | 100 nM -1.22% | 833.33 nM -1.13% | 10000 nM -2.62%

CC1=C(/C=C/C(C)=C/C=C/C(C)=C/CO)C(C)(C)CCC1 [retinol]
inactive: 1 nM -0.49% | 8.33 nM 0.39% | 100 nM 0.03% | 833.33 nM 2.09% | 10000 nM 2.75%

CCCCC/C=C\C=C\CCCCCCCCC(=O)O [trans-10,cis-12-conjugated-linoleic-acid]
inactive: 1 nM -0.53% | 8.33 nM -2.2% | 100 nM -2.88% | 833.33 nM -2.64% | 10000 nM 7.84%

CC1(C)NC(=O)N(c2ccc([N+](=O)[O-])c(C(F)(F)F)c2)C1=O [nilutamide]
inactive: 1 nM 3.3% | 8.33 nM 1.17% | 100 nM 0.03% | 833.33 nM -2.17% | 10000 nM 1.01%

CN1[C@@H]2CC[C@H]1C[C@@H](OC(c1ccc(F)cc1)c1ccc(F)cc1)C2 [3-alpha-bis-(4-fluorophenyl)-methoxytropane]
inactive: 1 nM 0.13% | 8.33 nM 1.33% | 100 nM -2.46% | 833.33 nM -1.34% | 10000 nM -5.09%

O=c1[nH]c(=O)c2ccccc2o1 [carsalam]
inactive: 1 nM -1.46% | 8.33 nM 0.95% | 100 nM 4.79% | 833.33 nM 0.99% | 10000 nM 4.32%

CNc1cc2[nH]c(=O)n(-c3ccc(NC(=O)NS(=O)(=O)c4ccc(Cl)s4)cc3)c(=O)c2cc1F [elinogrel]
inactive: 1 nM 3.26% | 8.33 nM 1.24% | 100 nM -3.68% | 833.33 nM 3.74% | 10000 nM -1.62%

COc1ccc(C2(CNC(=O)c3ccc(NC(=O)c4ccco4)cc3)CCOCC2)cc1
inactive: 1 nM 1.26% | 8.33 nM 1.21% | 100 nM -2.16% | 833.33 nM -1.65% | 10000 nM -2.44%

Nc1c(S(=O)(=O)O)cc(Nc2cccc3ccccc23)c2c1C(=O)c1ccccc1C2=O
inactive: 1 nM -0.33% | 8.33 nM -0.72% | 100 nM -2.22% | 833.33 nM -1.16% | 10000 nM -4.63%

Cn1c(Nc2ccc(C(F)(F)F)cc2)nc2cc(Oc3ccnc(-c4ncc(C(F)(F)F)[nH]4)c3)ccc21
inactive: 1 nM 0.79% | 8.33 nM 1.69% | 100 nM 0.4% | 833.33 nM 0.16% | 10000 nM 4.48%

OC[C@H]1O[C@@H](n2cnc3c(NC4CCCC4)nc(Cl)nc32)[C@H](O)[C@@H]1O [2-chloro-N6-cyclopentyladenosine]
inactive: 1 nM -3.44% | 8.33 nM 0.41% | 100 nM 2.9% | 833.33 nM 2.35% | 10000 nM -0.77%
